# From PMC7862700, “An all-to-all approach to the identification of sequence-specific readers for epigenetic DNA modifications on cytosine”
# Columns and labels:
# Assay in all cases: DAPPL (digital affinity profiling via proximity ligation, sequencing); 10 mM Tris-HCl pH 7.5, 50 mM NaCl, 1 mM DTT, 4% glycerol, room temperature, 30 min; GST-TFs on glutathione beads, 16-mer random dsDNA library, 0.1% formaldehyde crosslink after washing; high values mean tight binding
# FEV = biological target: T1, FEV (Homo sapiens, UniProt Q99581 1-238); settings: protein: recombinant; tags: N-terminal GST; dsDNA, one strand shown
# T1 sequence: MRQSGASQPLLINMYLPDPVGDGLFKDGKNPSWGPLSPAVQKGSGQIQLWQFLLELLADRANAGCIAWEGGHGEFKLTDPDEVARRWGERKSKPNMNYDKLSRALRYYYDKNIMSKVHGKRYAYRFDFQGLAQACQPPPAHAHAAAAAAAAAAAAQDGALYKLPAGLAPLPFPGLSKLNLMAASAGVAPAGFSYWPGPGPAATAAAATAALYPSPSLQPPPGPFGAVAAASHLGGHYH
# In short: (§1)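 Sequencing on an Illumina NextSeq500 followed washing, crosslinking with 0.1% formaldehyde, proximity ligation (BsaI/T4 ligase, 1 h, 37 °C) and PCR amplification of pools that had been incubated for 30 min at room temperature with 200 nmole of a random double-stranded 16-mer DNA library in Tris/NaCl/DTT/glycerol buffer. Each pool held DNA-barcoded human transcription factors, expressed in yeast as GST fusions and captured on glutathione beads, plus a tag-only sample. Binding signal is a hexamer's read frequency for a factor divided by its frequency in the tag-only sample.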
# ETV5 = ETV5 (Homo sapiens, UniProt P41161 1-510); settings: protein: recombinant; tags: N-terminal GST; dsDNA, one strand shown
# Sequence of ETV5 (P41161 whole entry): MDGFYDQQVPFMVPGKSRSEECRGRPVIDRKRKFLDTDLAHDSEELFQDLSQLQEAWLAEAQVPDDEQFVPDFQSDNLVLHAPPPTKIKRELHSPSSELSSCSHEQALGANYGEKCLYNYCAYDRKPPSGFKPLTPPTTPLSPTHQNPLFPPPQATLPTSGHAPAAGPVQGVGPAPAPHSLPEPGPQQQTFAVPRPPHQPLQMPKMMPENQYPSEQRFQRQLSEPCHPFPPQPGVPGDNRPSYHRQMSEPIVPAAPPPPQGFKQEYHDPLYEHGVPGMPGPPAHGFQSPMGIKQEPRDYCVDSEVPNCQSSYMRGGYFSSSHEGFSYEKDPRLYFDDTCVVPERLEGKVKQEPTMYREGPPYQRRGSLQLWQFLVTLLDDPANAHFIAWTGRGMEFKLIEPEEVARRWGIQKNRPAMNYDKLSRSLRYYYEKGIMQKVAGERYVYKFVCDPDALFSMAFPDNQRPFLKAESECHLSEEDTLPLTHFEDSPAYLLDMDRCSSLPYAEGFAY
# In short: as §1
# HSF1 = HSF1 (Homo sapiens, UniProt Q00613 1-529); settings: protein: recombinant; tags: N-terminal GST; chain copies: 3; dsDNA, one strand shown
# Sequence of HSF1 (Q00613 whole entry): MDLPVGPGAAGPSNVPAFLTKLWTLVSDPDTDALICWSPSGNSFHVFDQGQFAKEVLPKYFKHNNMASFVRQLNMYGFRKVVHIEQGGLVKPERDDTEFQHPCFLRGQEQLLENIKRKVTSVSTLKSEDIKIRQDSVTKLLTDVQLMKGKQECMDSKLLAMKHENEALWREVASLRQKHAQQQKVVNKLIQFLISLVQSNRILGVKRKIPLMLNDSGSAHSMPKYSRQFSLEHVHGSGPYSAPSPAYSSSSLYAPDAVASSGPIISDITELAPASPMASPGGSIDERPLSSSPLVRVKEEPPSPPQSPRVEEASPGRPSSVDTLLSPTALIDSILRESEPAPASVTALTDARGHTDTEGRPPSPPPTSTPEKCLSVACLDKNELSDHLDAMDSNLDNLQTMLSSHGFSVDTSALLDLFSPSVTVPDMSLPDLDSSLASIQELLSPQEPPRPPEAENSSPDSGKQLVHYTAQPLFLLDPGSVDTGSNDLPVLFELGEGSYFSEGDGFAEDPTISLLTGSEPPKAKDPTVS
# In short: as §1
# SPIC = biological target: T2, SPIC (Homo sapiens, UniProt Q8N5J4 1-248); settings: protein: recombinant; tags: N-terminal GST; dsDNA, one strand shown
# T2 sequence: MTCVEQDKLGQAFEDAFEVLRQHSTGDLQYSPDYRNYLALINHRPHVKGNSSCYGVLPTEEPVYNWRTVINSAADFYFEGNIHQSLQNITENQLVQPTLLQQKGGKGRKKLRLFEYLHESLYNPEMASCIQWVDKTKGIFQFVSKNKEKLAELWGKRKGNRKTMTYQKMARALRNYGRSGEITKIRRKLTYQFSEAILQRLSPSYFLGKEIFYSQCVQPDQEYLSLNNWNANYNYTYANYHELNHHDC
# In short: as §1
# ELF4 = ELF4 (Homo sapiens, UniProt Q99607 1-663); settings: protein: recombinant; tags: N-terminal GST; dsDNA, one strand shown
# Sequence of ELF4 (Q99607 whole entry): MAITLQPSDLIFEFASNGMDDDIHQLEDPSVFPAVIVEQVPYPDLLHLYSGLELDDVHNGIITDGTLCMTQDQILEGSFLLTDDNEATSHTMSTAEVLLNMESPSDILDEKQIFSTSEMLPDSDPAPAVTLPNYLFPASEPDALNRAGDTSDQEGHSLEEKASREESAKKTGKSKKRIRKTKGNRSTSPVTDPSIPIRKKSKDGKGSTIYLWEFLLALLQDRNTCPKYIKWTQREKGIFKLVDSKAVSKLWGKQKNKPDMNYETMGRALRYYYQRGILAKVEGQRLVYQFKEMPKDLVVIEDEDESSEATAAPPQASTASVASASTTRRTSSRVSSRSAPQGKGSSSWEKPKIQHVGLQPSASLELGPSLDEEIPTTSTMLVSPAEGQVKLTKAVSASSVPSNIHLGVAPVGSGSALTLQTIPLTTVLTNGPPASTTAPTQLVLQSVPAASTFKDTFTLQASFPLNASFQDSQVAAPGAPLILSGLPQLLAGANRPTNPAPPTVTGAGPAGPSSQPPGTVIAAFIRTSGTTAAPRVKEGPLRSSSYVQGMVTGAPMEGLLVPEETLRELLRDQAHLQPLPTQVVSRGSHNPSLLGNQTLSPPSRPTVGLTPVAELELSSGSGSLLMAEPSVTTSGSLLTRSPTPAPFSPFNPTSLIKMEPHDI
# In short: as §1
# ELK4 = biological target: T3, ELK4 (Homo sapiens, UniProt P28324-2 1-405); settings: protein: recombinant; tags: N-terminal GST; dsDNA, one strand shown
# T3 sequence: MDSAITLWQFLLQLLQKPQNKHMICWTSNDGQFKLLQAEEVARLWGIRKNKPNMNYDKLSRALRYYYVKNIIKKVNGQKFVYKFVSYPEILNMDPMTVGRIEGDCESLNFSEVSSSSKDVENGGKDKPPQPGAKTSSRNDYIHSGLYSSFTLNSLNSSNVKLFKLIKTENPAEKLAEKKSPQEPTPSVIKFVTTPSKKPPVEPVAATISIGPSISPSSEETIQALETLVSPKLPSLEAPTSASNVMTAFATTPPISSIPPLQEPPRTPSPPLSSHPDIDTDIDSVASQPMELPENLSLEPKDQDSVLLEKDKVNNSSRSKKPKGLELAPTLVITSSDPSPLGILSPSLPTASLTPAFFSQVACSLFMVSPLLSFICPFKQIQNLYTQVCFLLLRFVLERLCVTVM
# In short: as §1
# ETV2 = biological target: T4, ETV2 (Homo sapiens, UniProt O00321 1-342); settings: protein: recombinant; tags: N-terminal GST; dsDNA, one strand shown
# T4 sequence: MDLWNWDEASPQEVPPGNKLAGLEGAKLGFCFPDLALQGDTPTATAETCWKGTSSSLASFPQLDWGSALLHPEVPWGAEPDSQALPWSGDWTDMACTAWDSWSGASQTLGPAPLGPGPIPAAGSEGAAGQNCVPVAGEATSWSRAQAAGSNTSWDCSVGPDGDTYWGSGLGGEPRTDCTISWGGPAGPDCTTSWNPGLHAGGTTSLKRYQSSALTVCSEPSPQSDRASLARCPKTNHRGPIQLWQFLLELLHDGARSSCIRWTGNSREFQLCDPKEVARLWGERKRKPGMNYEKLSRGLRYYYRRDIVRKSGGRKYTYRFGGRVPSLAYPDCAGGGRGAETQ
# In short: as §1
# ELF3 = biological target: T5, ELF3 (Homo sapiens, UniProt P78545 1-371); settings: protein: recombinant; tags: N-terminal GST; dsDNA, one strand shown
# T5 sequence: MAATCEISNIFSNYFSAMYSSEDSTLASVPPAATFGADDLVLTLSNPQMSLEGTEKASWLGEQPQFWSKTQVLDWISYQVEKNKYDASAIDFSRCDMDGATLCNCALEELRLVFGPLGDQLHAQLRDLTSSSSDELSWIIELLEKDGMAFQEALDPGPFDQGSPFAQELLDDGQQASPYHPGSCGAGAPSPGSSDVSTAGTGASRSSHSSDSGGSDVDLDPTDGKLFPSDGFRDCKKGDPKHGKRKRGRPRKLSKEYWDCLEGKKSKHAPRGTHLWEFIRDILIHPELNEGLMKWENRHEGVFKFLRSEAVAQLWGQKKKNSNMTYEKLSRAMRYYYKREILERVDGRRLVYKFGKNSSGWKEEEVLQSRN
# In short: as §1
# ETV1 = ETV1 (Homo sapiens, UniProt P50549 1-477); settings: protein: recombinant; tags: N-terminal GST; dsDNA, one strand shown
# Sequence of ETV1 (P50549 whole entry): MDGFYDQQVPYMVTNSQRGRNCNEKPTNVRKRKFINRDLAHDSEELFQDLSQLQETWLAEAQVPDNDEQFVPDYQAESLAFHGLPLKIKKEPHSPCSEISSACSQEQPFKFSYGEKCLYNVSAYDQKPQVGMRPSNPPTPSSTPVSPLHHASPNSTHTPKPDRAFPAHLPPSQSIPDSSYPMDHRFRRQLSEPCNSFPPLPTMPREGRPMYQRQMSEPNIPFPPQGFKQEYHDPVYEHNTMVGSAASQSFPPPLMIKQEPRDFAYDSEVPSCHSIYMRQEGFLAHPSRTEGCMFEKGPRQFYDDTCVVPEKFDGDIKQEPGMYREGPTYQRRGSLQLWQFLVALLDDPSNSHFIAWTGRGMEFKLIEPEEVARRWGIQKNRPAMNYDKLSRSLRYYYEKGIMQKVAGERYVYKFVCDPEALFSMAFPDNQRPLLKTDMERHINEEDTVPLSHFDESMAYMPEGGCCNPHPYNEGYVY
# In short: as §1
# ERF = biological target: T6, ERF (Homo sapiens, UniProt P50548 1-548); settings: protein: recombinant; tags: N-terminal GST; dsDNA, one strand shown
# T6 sequence: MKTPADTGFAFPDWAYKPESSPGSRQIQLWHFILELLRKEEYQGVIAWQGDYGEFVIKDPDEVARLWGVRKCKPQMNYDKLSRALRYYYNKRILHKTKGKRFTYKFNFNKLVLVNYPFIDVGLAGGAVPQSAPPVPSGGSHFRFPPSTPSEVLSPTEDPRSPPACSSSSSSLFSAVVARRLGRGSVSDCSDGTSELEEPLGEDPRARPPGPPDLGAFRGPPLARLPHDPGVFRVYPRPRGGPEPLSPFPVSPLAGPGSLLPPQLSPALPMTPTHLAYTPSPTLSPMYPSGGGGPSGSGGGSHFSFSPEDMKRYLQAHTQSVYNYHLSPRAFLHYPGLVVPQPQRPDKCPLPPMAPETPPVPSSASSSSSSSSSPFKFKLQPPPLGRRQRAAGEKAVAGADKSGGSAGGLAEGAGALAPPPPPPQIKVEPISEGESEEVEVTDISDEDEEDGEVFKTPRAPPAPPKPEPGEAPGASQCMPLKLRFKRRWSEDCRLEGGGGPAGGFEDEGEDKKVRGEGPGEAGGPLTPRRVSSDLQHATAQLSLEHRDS
# In short: as §1
# ETV3L = biological target: T7, ETV3L (Homo sapiens, UniProt Q6ZN32 1-361); settings: protein: recombinant; tags: N-terminal GST; dsDNA, one strand shown
# T7 sequence: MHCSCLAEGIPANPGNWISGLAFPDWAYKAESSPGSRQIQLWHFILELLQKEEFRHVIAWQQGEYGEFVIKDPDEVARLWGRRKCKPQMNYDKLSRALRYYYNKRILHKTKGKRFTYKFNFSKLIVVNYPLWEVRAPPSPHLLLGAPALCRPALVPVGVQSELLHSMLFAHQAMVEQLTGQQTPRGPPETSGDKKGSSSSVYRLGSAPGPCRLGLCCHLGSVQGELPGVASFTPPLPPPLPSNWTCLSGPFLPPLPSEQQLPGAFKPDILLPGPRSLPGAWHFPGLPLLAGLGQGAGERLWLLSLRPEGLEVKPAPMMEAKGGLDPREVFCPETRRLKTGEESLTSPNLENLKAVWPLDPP
# In short: as §1
# ETS2 = biological target: T8, ETS2 (Homo sapiens, UniProt P15036 1-469); settings: protein: recombinant; tags: N-terminal GST; dsDNA, one strand shown
# T8 sequence: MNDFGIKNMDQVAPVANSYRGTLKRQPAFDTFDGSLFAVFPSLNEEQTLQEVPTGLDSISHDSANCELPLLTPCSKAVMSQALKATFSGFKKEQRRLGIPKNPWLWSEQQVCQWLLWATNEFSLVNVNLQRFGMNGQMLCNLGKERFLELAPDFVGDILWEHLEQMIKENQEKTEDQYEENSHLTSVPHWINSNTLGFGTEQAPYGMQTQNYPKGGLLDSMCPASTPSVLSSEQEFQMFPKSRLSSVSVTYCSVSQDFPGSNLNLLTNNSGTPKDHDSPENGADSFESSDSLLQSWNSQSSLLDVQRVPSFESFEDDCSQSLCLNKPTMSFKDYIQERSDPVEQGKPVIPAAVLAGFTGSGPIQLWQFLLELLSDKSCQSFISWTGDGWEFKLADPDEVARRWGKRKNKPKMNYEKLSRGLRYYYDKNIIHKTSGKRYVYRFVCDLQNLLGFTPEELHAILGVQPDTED
# In short: as §1
# SPDEF = biological target: T9, SPDEF (Homo sapiens, UniProt O95238 1-335); settings: protein: recombinant; tags: N-terminal GST; dsDNA, one strand shown
# T9 sequence: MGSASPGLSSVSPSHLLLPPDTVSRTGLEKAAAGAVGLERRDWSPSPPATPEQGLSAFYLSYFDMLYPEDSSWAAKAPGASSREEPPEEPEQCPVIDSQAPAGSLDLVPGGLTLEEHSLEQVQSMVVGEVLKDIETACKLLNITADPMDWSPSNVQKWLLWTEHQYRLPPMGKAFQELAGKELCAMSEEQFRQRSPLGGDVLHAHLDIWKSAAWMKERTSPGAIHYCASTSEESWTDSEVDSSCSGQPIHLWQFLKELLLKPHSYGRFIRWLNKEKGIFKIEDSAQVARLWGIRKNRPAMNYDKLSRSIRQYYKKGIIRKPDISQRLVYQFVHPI
# In short: as §1
# ETV7 = biological target: T10, ETV7 (Homo sapiens, UniProt Q9Y603 1-341); settings: protein: recombinant; tags: N-terminal GST; dsDNA, one strand shown
# T10 sequence: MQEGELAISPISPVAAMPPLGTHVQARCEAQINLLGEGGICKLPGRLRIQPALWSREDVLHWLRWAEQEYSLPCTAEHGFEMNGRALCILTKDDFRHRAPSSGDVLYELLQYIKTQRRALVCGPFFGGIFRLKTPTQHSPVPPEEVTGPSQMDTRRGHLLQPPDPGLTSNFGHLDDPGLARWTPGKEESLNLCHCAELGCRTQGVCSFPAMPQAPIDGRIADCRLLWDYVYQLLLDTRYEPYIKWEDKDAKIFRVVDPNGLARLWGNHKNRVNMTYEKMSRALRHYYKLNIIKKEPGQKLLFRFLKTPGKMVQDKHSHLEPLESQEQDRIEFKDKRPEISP
# In short: as §1
# ELF5 = biological target: T11, ELF5 (Homo sapiens, UniProt Q9UKW6-2 1-255); settings: protein: recombinant; tags: N-terminal GST; dsDNA, one strand shown
# T11 sequence: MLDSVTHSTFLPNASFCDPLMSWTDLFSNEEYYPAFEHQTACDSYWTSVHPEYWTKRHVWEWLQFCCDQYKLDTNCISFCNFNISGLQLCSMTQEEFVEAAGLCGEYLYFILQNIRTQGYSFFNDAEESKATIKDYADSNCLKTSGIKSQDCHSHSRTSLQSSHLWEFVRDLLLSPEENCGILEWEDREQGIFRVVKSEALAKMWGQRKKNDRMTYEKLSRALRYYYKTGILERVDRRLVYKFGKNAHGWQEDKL
# In short: as §1
# ETV3 = biological target: T12, ETV3 (Homo sapiens, UniProt P41162-2 1-143); settings: protein: recombinant; tags: N-terminal GST; dsDNA, one strand shown
# T12 sequence: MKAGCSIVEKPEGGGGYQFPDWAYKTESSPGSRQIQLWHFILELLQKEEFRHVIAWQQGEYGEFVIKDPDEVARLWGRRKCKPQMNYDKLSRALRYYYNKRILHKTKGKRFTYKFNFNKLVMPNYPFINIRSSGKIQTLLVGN
# In short: as §1
# ETV6 = ETV6 (Homo sapiens, UniProt P41212 1-452); settings: protein: recombinant; tags: N-terminal GST; dsDNA, one strand shown
# Sequence of ETV6 (P41212 whole entry): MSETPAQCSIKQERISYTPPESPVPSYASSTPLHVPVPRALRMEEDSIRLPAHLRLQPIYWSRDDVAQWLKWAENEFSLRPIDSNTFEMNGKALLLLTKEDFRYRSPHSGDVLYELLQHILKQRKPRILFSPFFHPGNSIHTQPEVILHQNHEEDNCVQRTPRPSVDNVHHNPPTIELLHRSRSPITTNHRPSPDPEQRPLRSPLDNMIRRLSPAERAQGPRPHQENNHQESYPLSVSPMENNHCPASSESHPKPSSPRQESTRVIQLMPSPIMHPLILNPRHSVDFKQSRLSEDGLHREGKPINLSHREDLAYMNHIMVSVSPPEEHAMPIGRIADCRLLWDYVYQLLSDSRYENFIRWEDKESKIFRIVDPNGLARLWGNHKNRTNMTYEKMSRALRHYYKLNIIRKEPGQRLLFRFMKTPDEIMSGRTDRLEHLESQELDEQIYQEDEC
# In short: as §1
Sequence,binding signal (FEV),binding signal (ETV5),binding signal (HSF1),binding signal (SPIC),binding signal (ELF4),binding signal (ELK4),binding signal (ETV2),binding signal (ELF3),binding signal (ETV1),binding signal (ERF),binding signal (ETV3L),binding signal (ETS2),binding signal (SPDEF),binding signal (ETV7),binding signal (ELF5),binding signal (ETV3),binding signal (ETV6)
GCCTCA,"1.19 fold enrichment (6-mer frequency, TF over GST control)","1.22 fold enrichment (6-mer frequency, TF over GST control)","1.05 fold enrichment (6-mer frequency, TF over GST control)","1.21 fold enrichment (6-mer frequency, TF over GST control)","1.2 fold enrichment (6-mer frequency, TF over GST control)","1.13 fold enrichment (6-mer frequency, TF over GST control)","1.12 fold enrichment (6-mer frequency, TF over GST control)","1.34 fold enrichment (6-mer frequency, TF over GST control)","1.13 fold enrichment (6-mer frequency, TF over GST control)","1.35 fold enrichment (6-mer frequency, TF over GST control)","1.31 fold enrichment (6-mer frequency, TF over GST control)","1.13 fold enrichment (6-mer frequency, TF over GST control)","1.16 fold enrichment (6-mer frequency, TF over GST control)","1.24 fold enrichment (6-mer frequency, TF over GST control)","1.15 fold enrichment (6-mer frequency, TF over GST control)","1.19 fold enrichment (6-mer frequency, TF over GST control)","1.18 fold enrichment (6-mer frequency, TF over GST control)"
CAGGAA,"1.51 fold enrichment (6-mer frequency, TF over GST control)","1.79 fold enrichment (6-mer frequency, TF over GST control)","1.04 fold enrichment (6-mer frequency, TF over GST control)","1.65 fold enrichment (6-mer frequency, TF over GST control)","1.52 fold enrichment (6-mer frequency, TF over GST control)","1.37 fold enrichment (6-mer frequency, TF over GST control)","1.6 fold enrichment (6-mer frequency, TF over GST control)","1.86 fold enrichment (6-mer frequency, TF over GST control)","1.74 fold enrichment (6-mer frequency, TF over GST control)","1.42 fold enrichment (6-mer frequency, TF over GST control)","1.53 fold enrichment (6-mer frequency, TF over GST control)","1.75 fold enrichment (6-mer frequency, TF over GST control)","1.53 fold enrichment (6-mer frequency, TF over GST control)","1.52 fold enrichment (6-mer frequency, TF over GST control)","2.12 fold enrichment (6-mer frequency, TF over GST control)","1.72 fold enrichment (6-mer frequency, TF over GST control)","1.83 fold enrichment (6-mer frequency, TF over GST control)"
